# Measured values as given in PubChem BioAssay AID779 (Sanford-Burnham Center for Chemical Genomics, 2007).
# A number with no mark means an inactive call. The rule behind the calls is not given here.
# Test: placental alkaline phosphatase inhibitors, dose response, counter-screen, biochemical, colorimetric (AID 779)
# Conditions: PLAP counter-screen, colorimetric OD read-out
row,SMILES,IC50
1,Oc1c(C=C2N=c3ccccc3=N2)sc(=S)n1-c1ccc(F)cc1,> 50 µM
2,CCCOc1ccc(-c2nn(-c3ccccc3)cc2/C=C2\SC(=S)N(C3CCS(=O)(=O)C3)C2=O)cc1 (configuration not stated),> 50 µM
3,Cc1ccc(CNC(=O)CN2CCC(C(N)=O)CC2)cc1,> 50 µM
4,C/C(=C\C(=O)c1ccccc1)NNc1nc2ccccc2s1,> 50 µM
5,O=[N+]([O-])/C=C/c1cn(Cc2ccccc2)c2ccccc12,> 50 µM
6,COc1ccc(Cc2nnc(NC(=O)Cc3cccs3)s2)cc1,> 50 µM
7,COc1ccccc1N1CSC2=C(C#N)C(c3ccc(SC)cc3)CC(=O)N2C1 (configuration not stated),> 50 µM
8,N#Cc1sc2nc(-c3cccs3)cc(-c3ccccc3)c2c1N,> 50 µM
9,Oc1c(N=Nc2ccccn2)ccc2ccccc12,> 50 µM
10,COc1ccc(C(c2nnnn2Cc2cccs2)N2CCN(c3ccccc3F)CC2)cc1 (configuration not stated),> 50 µM
11,CCn1c(SCc2nc(-c3ccccc3)no2)nnc1-c1cccs1,> 50 µM
12,CCOC(=O)C1=C(c2ccccc2)N=c2s/c(=C\c3cc(OC)c(OC)c(OC)c3)c(=O)n2C1c1cccs1 (configuration not stated),> 50 µM
13,CCOC(=O)c1cc(OC(=O)c2ccccc2OC)n(-c2ccccc2)n1,> 50 µM
14,CCOC(=O)c1cc(-c2ccc(/C=C3/C(=O)NC(=O)C(C#N)=C3C)o2)ccc1Cl,> 50 µM
15,CCN(CCO)c1nc(SC)nc2c1sc1nc(-c3ccco3)c3c(c12)CCC3,> 50 µM
16,COc1ccc(NC2=Nc3ccccc3N3C2=Nc2c(c(C)nn2-c2ccc(C)cc2)C3c2cccnc2)cc1 (configuration not stated),> 50 µM

row,SMILES,IC50
1,CCOC(=O)c1c(C)oc2c1c(C(c1cccnc1)N1CCOCC1)c(O)c1ccccc12 (configuration not stated),> 50 µM
2,Cc1ccc(C2=N/C(=C\c3cccs3)C(=O)N2Nc2ccccc2)cc1,> 50 µM
3,COC(=O)CSc1nc(-c2ccccc2)cc(-c2ccco2)c1C#N,> 50 µM
4,Cn1c(=O)[nH]c(=O)c2c1nc1n2CCN1Cc1ccccc1,> 50 µM
5,COc1ccc(N(C(=O)c2ccco2)S(=O)(=O)c2cc(Cl)c(Cl)cc2Cl)cc1,> 50 µM
6,O=S(=O)(c1ccc2nc(-c3ccco3)c(-c3ccco3)nc2c1)N1CCOCC1,> 50 µM
7,CS(=O)(=O)N(CC(=O)Nc1cccc(Cl)c1)c1ccccc1Cl,> 50 µM
8,Cc1ccc2cc(C=C(C#N)C#N)c(N3CCCCC3)nc2c1,> 50 µM
9,Cc1nc(C)c(C(=O)Nc2nc3c(C)cccc3s2)o1,> 50 µM
10,C=CCn1c(SCC(=O)Nc2ncc(Cc3cc(C(F)(F)F)ccc3Cl)s2)nnc1-c1ccncc1,> 50 µM
11,CCN(CCNC(=O)C1CCCN(S(=O)(=O)CC)C1)c1ccccc1 (configuration not stated),> 50 µM
12,CC1CCCN(c2nc3ccccc3nc2C(C#N)C(=O)OC2CCCCC2)C1 (configuration not stated),> 50 µM
13,C=CCn1c(=O)/c(=C/c2cc(OC)c(OC)c(OC)c2)s/c1=C(/C#N)c1nc2ccccc2n1C,> 50 µM
14,CCSc1nnc(NC(=O)C(C(F)(F)F)C(F)(F)F)s1,> 50 µM
15,CCN(CCCNC(=O)CN(C)S(=O)(=O)c1cccc2nsnc12)c1cccc(C)c1,> 50 µM
16,O=C(/C=C/c1ccccc1)c1cc(Br)ccc(=O)c1O,> 50 µM
